# Measurements from the OligoGym collection.
# Target: GPR176
# Test: pooled miR-30 sensor sort-seq; sequence = guide strand
# Details: shRNA
# Note: reference of the scale not given here.
row,Sequence,sensor-assay potency score (higher = more potent)
1,TTGGTTACTGCAAACACAGGGA,0.111
2,TTGTCTGGATCAGCTCTTCTGG,-0.703
3,TTTATTGTTTCTGCTCATCTTC,-0.299
4,TTGCTCCAGACTTCCGTGCAGG,-0.956
5,AAAAATTTGACGACCTTGCAGA,-0.383

# Target: GPR20
# Test: as above
# Details: shRNA
row,Sequence,sensor-assay potency score (higher = more potent)
1,TTGATGGTGTAGATGACTGAGG,-1.03
2,TAGACGATGGGGTCCATGCAGC,-0.856
3,TTGGAGCTCCTGTGCATGCTGA,-0.983
4,ATGGTGTAGATGACTGAGGGTG,-1.26
5,TAGTACACAGCGAAGCGCGTGG,0.127
6,TGGTGTAGATGACTGAGGGTGT,-0.513
7,TAGACCACGAGGCTCGTGTGGT,-1.11
8,TACCAGTAGATCGGTCACCACC,-1.53
9,AAACACGCTGATGACCAGCAGG,-1.04
10,TAGATCGGTCACCACCAGGTTG,-0.8
11,TGCATGTTGAGGAAGTAACCGA,-0.614
12,TAGCGGTCCACGCAGATGCAGG,-1.47
